Rtt109 Vps75: inhibitors of C. albicans Rtt109/Vps75 HAT, primary screen, biochemical, ThioGlo CoA-SH fluorescence, plate reader; Histone acetyltransferase RTT109 (Candida albicans (strain SC5314 / ATCC MYA-2876)), …; inhibition, % at 34.9 µM; purified Rtt109/Vps75, 4 h; actives 0.16% (n = 330,000);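 active = inhibition of at least 50% in every replicate; inconclusive = best replicate reaches 50% inhibition but some replicates fall short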
Rce1 inh: yeast Rce1p protease inhibitors, primary screen, biochemical, fluorescence, cell-free homogeneous; yeast membranes, quenched prenylated peptide cleavage fluorescence; calls only; actives 0.27% (n = 290,000);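 active = fall in fluorescence gain of 50% or more versus controls, with final raw signal at or below 3038400; inconclusive = same 50% fall but final raw signal above 3038400; inactive = fall in fluorescence gain under 50%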;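 also: plate controls were neutral control wells for no effect and wells lacking membranes for full effect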
GRK2 aptamer HTS: compounds blocking aptamer binding on GRK2 – biochemical, human GRK2, bead flow cytometry, HTS, primary screen. Beta-adrenergic receptor kinase 1 (Homo sapiens), P25098. FAM-aptamer displacement from GRK2. inhibition of aptamer binding, % at 10 µM. actives 0.59% (n = 330,000). AID 488847, 2010;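 active = inhibition of aptamer binding above 40%, roughly 3 SD of noise, on plates passing a quality check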;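 also: median bead fluorescence of bound FAM aptamer so fluorescent compounds give negative values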
ALR H2O2 inh: inhibitors of human ALR sulfhydryl oxidase, primary screen, biochemical, H2O2 detection, HRP-luminol luminescence, single point; inhibition, % (concentration not given with the values); actives 3.8% (n = 290,000); FAD-linked sulfhydryl oxidase ALR (Homo sapiens), P55789; purified ALR, DTT oxidation;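 active = mean replicate inhibition above about 79%, with every replicate also reaching it, limit read from the data; inconclusive = only one of the two criteria met; inactive = mean below limit and not every replicate reaching it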
Target sequence (P55789 whole entry, looked up): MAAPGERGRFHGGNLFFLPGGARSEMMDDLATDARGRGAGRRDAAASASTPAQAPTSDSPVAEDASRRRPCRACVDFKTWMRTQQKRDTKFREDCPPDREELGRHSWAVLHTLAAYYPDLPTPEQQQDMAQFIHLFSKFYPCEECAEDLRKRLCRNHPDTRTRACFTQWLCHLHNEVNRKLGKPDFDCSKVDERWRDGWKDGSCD
Efflux pump mplx: inhibitors of Candida efflux pumps in yeast, primary screen, S. cerevisiae, Nile Red, multiplex; S. cerevisiae Candida pump triplex; actives 0.44% (n = 330,000); inhibition, % at 10 µM;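 active = plate passing quality check with inhibition over a set limit, or well fluorescence over plate mean plus 4 SD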;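 also: Nile Red retained in pooled yeast measured as flow cytometry median fluorescence; 0% = buffer negative control and 100% = Enniatin B positive control; higher means more Nile Red kept so more efflux inhibition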
HDAC3 inhib: HDAC3 deacetylase inhibitors, primary screen, biochemical, fluorescence, cell-free homogeneous; inhibition, % at 8.3 µM; recombinant HDAC3, fluorogenic peptide/trypsin coupled; AID 2718, 2010; actives 0.15% (n = 320,000); Histone deacetylase 3 (Homo sapiens), O15379; in the data active = inhibition above about 26%, passing the limit was not always enough; inconclusive = no clear call, values can overlap the other calls
An asterisk follows results filed as active; i = inactive; ? = inconclusive; / = not tested or not shown; + = active, no number. Hits are enriched below; roughly 4.5% of the tested compounds scored in any of these assays.

SMILES	Rtt109 Vps75	Rce1 inh	GRK2 aptamer HTS	ALR H2O2 inh	Efflux pump mplx	HDAC3 inhib
Nn1c(Cc2ccc(F)cc2)n[nH]c1=S	5	i	0	60	0	-1
Cc1cc(C)cc(NC(=O)NC(C)C2CCCO2)c1 (stereo not drawn)	56*	i	1	-3	0	2
Cc1ccc(N2CCN(C(=O)N3CCCC3)CC2)cc1C	0	i	0	96*	0	-1
Cc1ccc(NC(=O)Nc2ccc3c(c2)C(=O)OC3)cc1Cl	2	i	2	-5	0	-2
CCC(/C=C1\Sc2ccc(OC)cc2N1CCO)=C\c1sc2ccc(OC)cc2[n+]1CCO	114*	/	100*	9	0	?
CCCCn1c(NCc2ccc(N(C)C)cc2)nc2ccccc21	0	i	0	88*	0	2
CC(C)CCNC(=O)CCCn1c(=O)[nH]c2ccc(Br)cc2c1=O	-6	i	0	-3	0	0
CC1=C(C(=O)c2ccccc2)C(c2ccc(O)cc2)NC(=S)N1 (stereo not drawn)	2	i	0	6	0	-4
O=C(NCC1CCCO1)C(=O)NCC(c1ccco1)N1CCN(c2ccccc2)CC1 (stereo not drawn)	-1	i	0	98*	0	-4
CC(=O)N(Cc1ccccc1)C1CC(=O)N(Cc2ccccc2)C1=O (stereo not drawn)	2	/	/	/	/	/
O=C(O)c1cccc(N/N=C/c2cccc3ccccc23)c1	5	i	1	99*	0	-1
O=C(Cc1ccccc1)Nc1ccc(NC(=O)c2ccccc2)c(Cl)c1	-9	i	0	5	0	3
O=C(N/N=C/c1ccc(O)cc1)c1cccc(C(F)(F)F)c1	-4	i	1	98*	0	-12
COc1ccc(OC)c(S(=O)(=O)Nc2cccc3ccc(O)cc23)c1	4	i	3	50	0	1
CCCCN=Cc1c(C)[nH]n(-c2ccccc2)c1=S	-5	i	3	31	0	1
COc1ccc(NCc2ccc(OC)c(OC)c2)cc1	/	i	0	12	7.5*	0
O=C(CSc1nnc(SCc2ccc(Cl)cc2)s1)N/N=C/c1ccc(Cl)cc1Cl	-4	i	0	1	0	1
CC(C)C(c1nnnn1C1CCCC1)N1CCc2ccccc21 (stereo not drawn)	6	i	3	99*	0	-3
Cc1ccc(N2NC(=O)/C(=C/c3ccc(-c4ccc(Cl)c(C(=O)O)c4)o3)C2=O)cc1C	-4	i	0	-1	1	-2
COC(=O)c1ccc(NC(=O)CSC2=NC(=O)C(c3ccccc3)C(=O)N2)cc1 (stereo not drawn)	-3	i	0	99*	0	0
Cc1cc([N+](=O)[O-])nn1CC(=O)NNC(=S)Nc1ccc([N+](=O)[O-])cc1	0	i	1	74	0	6
O=C(CSCc1cccc(Br)c1)NC1CC1	5	i	2	98*	0	-2
O=C(C(Cl)Cl)N1CCN(Cc2ccc3c(c2)OCO3)CC1	-5	i	0	-3	0	6
COc1ccc(N2C(=O)/C(=C/N(C)C)NC2=S)cc1	9	/	0	70	0	11
CC(=O)Nc1ccc(S(=O)(=O)Nc2cccc(-c3nc4ccccc4o3)c2)cc1	27	+	2	2	0	-1
S=c1[nH]nc(COc2ccccc2)n1/N=C/c1ccccn1	-1	i	2	11	0	1
C/C(=N\NC(=O)c1cccc(N/N=C(\C)c2ccccc2)c1)c1ccccc1	4	/	3	87*	0	-4
O=C(NC(=S)N(Cc1ccccc1)c1ccccn1)C1CC1	0	i	0	99*	0	5
O=c1o[nH]c(-c2ccccc2)c1-c1ccccc1	/	i	0	89*	0	3
